Screening results: PubChem BioAssay, several laboratories
A selection: hits, their analogues and other compounds. The true share with any hit is near 2.2%.
Ba/F3 V617F tox = lowers viability of Ba/F3 cells expressing EpoR and JAK2V617F | ATP luminescence | inhibition, % at 5.6 µM | actives 1.1% (n = 220,000);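 active = inhibition above the campaign mean plus 3 SD over all tested compounds, cut at about 24% in these data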;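 note: cytokine-independent growth of Ba/F3 cells driven by EpoR plus mutant JAK2; 0% = DMSO-treated cells and 100% = JAK inhibitor I control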
APP 5UTR inh = APP translation inhibition. SH-SY5Y APP 5'UTR-luciferase reporter, luminescence. inhibition, % at 2 µM. actives 0.82% (n = 190,000);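 active = inhibition above a set limit, derived from the sample mean plus 3 SD, cut at about 45% in these data; inconclusive = one replicate passes the limit while the other fails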
IEC-6 tox = kills IEC-6 intestinal cells in KLF5 counter-screen. actives 0.78% (n = 290,000). IEC-6 cytotoxicity, luminescence viability. inhibition, % at 5 µM;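 note: 0% = plate median of test compound wells and 100% = cytotoxic reference compound wells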
aSyn 5UTR inh = 5' untranslated region of α-synuclein, MLPCN primary screen; alpha-synuclein 5'UTR reporter, inhibitor activity; inhibition, % (tested at 7.5 µM); actives 0.82% (n = 300,000); AID 1813; in the data active = inhibition above about 60%; inconclusive = no clear call, values can overlap the other calls;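 note: H4 neuroglioblastoma cells stably carrying SNCA 5'UTR luciferase fusion; 0% = DMSO wells and 100% = positive control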
KLF5 inhibitor = inhibitors of KLF5 expression; DLD-1 KLF5 promoter-luciferase reporter, luminescence; inhibition, % at 5 µM; actives 0.23% (n = 290,000); AID 1700;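 active = inhibition above a per-plate limit of that plate's mean compound inhibition plus 3 SD, cut at about 60% in these data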;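 note: 0% = DMSO wells and 100% = LY294002 at 200 µM; higher means less KLF5 promoter-driven luciferase light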
BaF3 parental = parental Ba/F3 viability inhibition as JAK2V617F counter-screen | AID 1486 | inhibition, % at 5.6 µM | CellTiter-Glo ATP luminescence | actives 1.1% (n = 220,000);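 active = inhibition above a per-campaign cutoff, the mean inhibition of all tested compounds plus 3 SD, cut at about 27% in these data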;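 note: 0% = DMSO wells and 100% = JAK Inhibitor I control wells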
IEC-6 tox confirm = IEC-6 cytotoxicity, confirmation assay; inhibition, % at 5 µM; actives 63% (n = 1,900); shares compounds with IEC-6 tox; IEC-6 rat intestinal epithelial viability, luminescence;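 note: 0% = vehicle and 100% = reference cytotoxic drug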
* = called active by the depositor. Cut-off read from the data, not from the text of the source, unless noted: active = inhibition above about 22%; inactive = the rest.

Results for O=C(Nc1ccc([N+](=O)[O-])cc1)Nc1ccon1 ?
IEC-6 tox: 81.6*; aSyn 5UTR inh: 74.0*; KLF5 inhibitor: 57.6; IEC-6 tox confirm: 57.0*

Results for COc1ccc(CCNC(=O)Cc2c(Cl)cccc2Cl)cc1 ?
Ba/F3 V617F tox: 3.8; APP 5UTR inh: -2.8; IEC-6 tox: 0.8; aSyn 5UTR inh: -19.5; KLF5 inhibitor: 0.8; BaF3 parental: -1.2

What do the screens show for `COc1ccc(C(C)=O)c(Oc2cc(NN3CCCCC3)c([N+](=O)[O-])cc2[N+](=O)[O-])c1`?
IEC-6 tox: -1.2; aSyn 5UTR inh: -9.2; KLF5 inhibitor: -19.7

How did FC(F)(F)c1cccc(-c2nc3nc(Cl)c(Cl)nc3[nH]2)c1 do in these assays?
Ba/F3 V617F tox: 3.7; IEC-6 tox: 30.6*; aSyn 5UTR inh: 13.2; KLF5 inhibitor: -46.5; BaF3 parental: 3.2; IEC-6 tox confirm: 39.2*

How did COc1ccccc1N1CCN(CCCNC(=O)C2CCCN(c3ncnc4c3nc3n4CCCCC3)C2)CC1 (configuration not stated) do in these assays?
IEC-6 tox: -2.1; aSyn 5UTR inh: 4.9; KLF5 inhibitor: -29.6

How did O=C(NC1CCCCC1)C(c1cccnc1)N(C(=O)c1csnn1)c1ccccc1F (configuration not stated) do in these assays?
IEC-6 tox: 6.1; aSyn 5UTR inh: -8.0; KLF5 inhibitor: -2.7

What do the screens show for `NC(=O)c1oc2ccccc2c1NC(=O)c1ccc([N+](=O)[O-])o1`?
IEC-6 tox: 100.3*; aSyn 5UTR inh: 100.4*; KLF5 inhibitor: 18.5; IEC-6 tox confirm: 57.1*

What do the screens show for `COc1ccc(/C=N\NC(=O)c2ccccc2F)cc1COc1ccc(F)cc1`?
IEC-6 tox: 22.8*; aSyn 5UTR inh: -47.6; KLF5 inhibitor: 13.7; IEC-6 tox confirm: 14.0

What do the screens show for `CCOc1cc(/C=C(/NC(C)=O)C(=O)O)cc(Cl)c1OCc1ccc(Br)cc1`?
Ba/F3 V617F tox: 4.2; IEC-6 tox: 26.2*; aSyn 5UTR inh: -0.4; KLF5 inhibitor: -20.4; BaF3 parental: -1.9; IEC-6 tox confirm: 2.0

Results for Cc1cc(N/N=C/c2ccc(O)cc2O)nc(-n2nc(C)cc2C)n1 ?
Ba/F3 V617F tox: -3.1; APP 5UTR inh: 53.4*; IEC-6 tox: 79.0*; aSyn 5UTR inh: 71.8*; KLF5 inhibitor: 35.8; BaF3 parental: 3.9; IEC-6 tox confirm: 46.7*

How did COc1ccccc1C(=O)Nc1ccc2c(c1)nc(CCNC(=O)c1ccccc1)n2C do in these assays?
Ba/F3 V617F tox: 85.1*; IEC-6 tox: 60.1*; aSyn 5UTR inh: -9.7; KLF5 inhibitor: 44.6; BaF3 parental: 76.4*; IEC-6 tox confirm: 42.5*

How did O=C(c1ccc(Cl)cc1)C(CN1CCCCC1)c1ccccc1 (configuration not stated) do in these assays?
IEC-6 tox: 22.4*; aSyn 5UTR inh: -106.0; KLF5 inhibitor: -25.3; IEC-6 tox confirm: 20.0

What do the screens show for `CC(C)Cn1c(C(C)C)nc([N+](=O)[O-])c1S(=O)(=O)c1ccc(F)cc1`?
Ba/F3 V617F tox: 12.6; APP 5UTR inh: -14.7; IEC-6 tox: 0.2; aSyn 5UTR inh: -35.8; KLF5 inhibitor: -11.9; BaF3 parental: 5.7

How did COc1cc(OC)cc(C(=O)Nc2ccc(N3CCN(C(=O)c4cccs4)CC3)cc2)c1 do in these assays?
IEC-6 tox: 35.8*; aSyn 5UTR inh: -180.3; KLF5 inhibitor: 20.0; IEC-6 tox confirm: 30.6*

What do the screens show for `Cc1[nH]c2ccccc2c1/C=N/Nc1nc(Nc2ccc(F)cc2)nc(N2CCOCC2)n1`?
Ba/F3 V617F tox: 0.2; APP 5UTR inh: 12.6; IEC-6 tox: 56.0*; KLF5 inhibitor: 17.7; BaF3 parental: 10.0; IEC-6 tox confirm: 96.2*

What do the screens show for `COc1ccc(-c2[nH]ncc2CN2CCN(c3ccc(F)cc3)CC2)cc1`?
Ba/F3 V617F tox: -2.7; IEC-6 tox: -3.2; aSyn 5UTR inh: 15.6; KLF5 inhibitor: -7.9; BaF3 parental: -1.1

What do the screens show for `CCC1S/C(=C(\C#N)C(=O)NCc2ccco2)N(c2ccc(Br)cc2)C1=O` (configuration not stated)?
Ba/F3 V617F tox: -0.9; IEC-6 tox: 1.5; aSyn 5UTR inh: -2.3; KLF5 inhibitor: -18.4; BaF3 parental: 5.2

How did O=C(Cc1ccc(-n2cccc2)cc1)NCc1cccs1 do in these assays?
Ba/F3 V617F tox: 82.5*; APP 5UTR inh: 94.1*; IEC-6 tox: 72.6*; aSyn 5UTR inh: 40.4; KLF5 inhibitor: 42.6; BaF3 parental: 78.6*; IEC-6 tox confirm: 58.8*

How did O=[N+]([O-])c1ccc(/C=C/c2ccc3cccc(O)c3n2)cc1 do in these assays?
IEC-6 tox: 42.3*; aSyn 5UTR inh: -10.9; KLF5 inhibitor: -132.5; IEC-6 tox confirm: 16.8

Results for Cc1nnc(N/N=C/c2cccc(OCc3ccc(Cl)c(Cl)c3)c2)n1N ?
Ba/F3 V617F tox: 5.4; APP 5UTR inh: -36.2; IEC-6 tox: 98.5*; aSyn 5UTR inh: -82.6; KLF5 inhibitor: -137.2; BaF3 parental: 6.2; IEC-6 tox confirm: 3.9

Results for CCCNC(=O)c1cc(S(=O)(=O)N2CCc3ccccc32)cn1C ?
IEC-6 tox: 4.4; aSyn 5UTR inh: 0.0; KLF5 inhibitor: -6.8

How did CCOC(=O)c1ccc2nc(Nc3nc4ccc(F)cc4s3)sc2c1 do in these assays?
Ba/F3 V617F tox: -1.8; APP 5UTR inh: 6.8; IEC-6 tox: -6.8; aSyn 5UTR inh: 13.3; KLF5 inhibitor: 49.0; BaF3 parental: 5.2

What do the screens show for `Cc1ccc(NC(=O)N2CCCC2C(=O)Nc2c(C)cc(C)cc2C)cc1` (configuration not stated)?
IEC-6 tox: -2.9; aSyn 5UTR inh: 13.3; KLF5 inhibitor: -28.2

Results for C=CCSc1nsc(NC(=O)Nc2ccc(F)cc2)n1 ?
IEC-6 tox: 31.7*; aSyn 5UTR inh: 10.0; KLF5 inhibitor: -12.8; IEC-6 tox confirm: 47.9*

Results for Cc1noc(/C=C/N(C)C)c1S(=O)(=O)N1CCCC(C(=O)NCCC2=CCCCC2)C1 (configuration not stated) ?
Ba/F3 V617F tox: -2.6; APP 5UTR inh: 11.4; IEC-6 tox: 7.4; aSyn 5UTR inh: -18.4; KLF5 inhibitor: -21.5; BaF3 parental: 4.8; IEC-6 tox confirm: -9.4

How did CC(OC(=O)c1ccccc1NCCO)C(=O)NCC(=O)Nc1ccc(F)c(F)c1F (configuration not stated) do in these assays?
IEC-6 tox: 2.3; aSyn 5UTR inh: 1.7; KLF5 inhibitor: 2.9

Results for COc1ccc(/C=C2\SC(=O)N(CC(=O)NCCCn3ccnc3)C2=O)cc1 ?
IEC-6 tox: -1.6; aSyn 5UTR inh: -53.9; KLF5 inhibitor: -45.2

Results for CC1CCC(NC(=O)C2CC(=O)N(c3ccc(Cl)cc3)C2)CC1 (configuration not stated) ?
IEC-6 tox: -5.3; aSyn 5UTR inh: 14.8; KLF5 inhibitor: -17.3

What do the screens show for `COc1cc2ncnc(NCc3cccs3)c2cc1OC`?
Ba/F3 V617F tox: 2.1; APP 5UTR inh: -6.9; IEC-6 tox: 32.9*; aSyn 5UTR inh: -24.4; KLF5 inhibitor: 17.0; BaF3 parental: 7.8; IEC-6 tox confirm: 32.3*

How did CN(Cc1cn(C)nc1-c1ccc(Oc2ccccc2)cc1)CC1COCCO1 (configuration not stated) do in these assays?
Ba/F3 V617F tox: 98.1*; APP 5UTR inh: 15.4; IEC-6 tox: 77.1*; aSyn 5UTR inh: 1.8; KLF5 inhibitor: 5.4; BaF3 parental: 102.2*; IEC-6 tox confirm: 2.7
